Screening data as filed in PubChem.
Rows were chosen to be rich in hits. Some 1.3% of all compounds tested hit in one or more screens of this group.
CRFBP-R2 agonist: agonists of human CRF-binding protein/CRF-R2 receptor complex; HEK293 CRF-R2/CRF-BP, calcium dye fluorescence (FLIPR); percent of saturating CRF peptide response; activation, % at 13.2 µM; hit rate 0.46% among 350,000; AID 588473;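 active = activation of at least 50%, plus an integration ratio under a set limit after plate pattern correction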;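 note: plate controls were neutral control wells without compound for no effect and CRF at EC100 for full effect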
CRFBP-R2 block: blocks CRF-induced signaling of the CRF-BP/CRF-R2 complex; hit rate 0.59% among 350,000; inhibition, % at 11.8 µM; AID 588475; HEK293 CRF-R2/CRF-BP, CRF-induced calcium fluorescence;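 active = inhibition of the ligand-induced calcium signal above about 50% at the single tested concentration, limit read from the data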
cardiac RTF act: increases calcium sensitivity of human cardiac regulated thin filaments. P19429+P45379. IANBD-labeled TnC RTF fluorescence at EC20 calcium; 0% EC20 calcium, 100% full calcium. activation, % at 7.2 µM. hit rate 0.24% among 340,000;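 active = activation above the mean over all tested compounds plus 3 SD, cut at about 30% in these data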;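 note: rise in fluorescence read as greater calcium sensitivity of cardiac thin filaments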
Cardiac RTF inh: cardiac RTF calcium desensitization; IANBD-labeled cardiac RTF, Ca2+ fluorescence; P19429+P45379; inhibition, % at 7.15 µM; hit rate 0.12% among 340,000;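 active = inhibition above the mean inhibition of all tested compounds plus 3 SD, cut at about 17% in these data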;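 note: assay run at fixed EC70 calcium of 1.6 mM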
C-LANA FP: blocks KSHV LANA C-terminal domain binding to DNA; MBP-C-LANA/FAM-LBS DNA binding, fluorescence polarization; inhibition, % at 9 µM; hit rate 0.078% among 340,000; AID 504423;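 active = highest replicate inhibition at or above 60% at 9 µM, even if other replicates fall short; inactive = all replicates below 60% inhibition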;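 note: 0% = neutral control wells and 100% = 4 µM acridine orange control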
Keap1-Nrf2 PPI: Keap1-Nrf2 (human) interaction inhibition. Keap1 Kelch-Nrf2 peptide fluorescence polarization, 1536-well. inhibition, % at 9.4 µM. hit rate 0.15% among 340,000. AID 504523; in the data active = inhibition above about 12%;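 note: human Keap1 Kelch domain with fluorescein labeled Nrf2 9mer peptide probe; 0% = neutral control wells and 100% = peptide positive control; higher means more block of Keap1 binding to Nrf2 peptide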
Target sequence (Q14145 whole entry, looked up, the tested form may be a part): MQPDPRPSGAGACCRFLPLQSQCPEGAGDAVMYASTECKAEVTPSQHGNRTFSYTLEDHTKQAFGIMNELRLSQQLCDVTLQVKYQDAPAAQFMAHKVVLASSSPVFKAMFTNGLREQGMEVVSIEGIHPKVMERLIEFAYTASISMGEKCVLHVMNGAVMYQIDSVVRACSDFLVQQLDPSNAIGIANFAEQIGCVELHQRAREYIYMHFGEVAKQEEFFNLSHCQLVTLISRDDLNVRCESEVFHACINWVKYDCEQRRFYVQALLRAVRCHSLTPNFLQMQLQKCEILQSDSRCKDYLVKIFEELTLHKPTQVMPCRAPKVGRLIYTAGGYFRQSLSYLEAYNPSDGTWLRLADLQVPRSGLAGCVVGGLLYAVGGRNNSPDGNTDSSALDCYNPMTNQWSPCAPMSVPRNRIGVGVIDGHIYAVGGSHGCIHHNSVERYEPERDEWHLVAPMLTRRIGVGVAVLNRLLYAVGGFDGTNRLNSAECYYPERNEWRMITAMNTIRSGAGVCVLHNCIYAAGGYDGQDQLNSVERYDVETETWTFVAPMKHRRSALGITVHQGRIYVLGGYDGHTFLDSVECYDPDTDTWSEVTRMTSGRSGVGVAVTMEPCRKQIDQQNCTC
* hit, by the source's call; i = inactive; nt = no result shown.

SMILES | CRFBP-R2 agonist | CRFBP-R2 block | cardiac RTF act | Cardiac RTF inh | C-LANA FP | Keap1-Nrf2 PPI
COc1ccc(-c2nnc(-c3ccccc3O)o2)cc1 | 0 | -1 | -8 | 0 | -12 | -1
CC(=O)C1=NOC2C(=O)N(c3ccc(Cl)cc3)C(=O)C12 (centres undefined) | 1 | 2 | 6 | -4 | 1 | -2
CC(C)(C)NC(=O)CSc1nc2ccc(Nc3nc(N4CCOCC4)nc(N4CCOCC4)n3)cc2s1 | 0 | 13 | -7 | -2 | -1 | 1
Cc1ccc(S(=O)(=O)N2CCCCC2)cc1C(=O)N(CCc1ccccc1)Cc1ccccc1 | 4 | 67* | -7 | -8 | 3 | -5
Cc1cc(C)nc(/N=C(\N)Nc2cccc(OCc3ccccc3)c2)n1 | 108* | -47 | -8 | 5 | -2 | -7
Cc1nc(-c2ccc(S(=O)(=O)N3CCN(C4c5ccccc5-c5ccccc54)CC3)s2)cs1 | 4 | -26 | 12 | 2 | 1 | -2
COc1ccc(CCN2CC3=C(C2=O)C(c2ccccc2)NC(=O)N3C)cc1OC (centres undefined) | 0 | 3 | 5 | -3 | 0 | -2
O=c1c2ccccc2nc2n1C(CBr)CN2 (centres undefined) | -1 | 65* | 6 | -5 | 0 | -3
CN(/N=C/c1ccc(Cl)cc1)c1ncc(Cl)cc1C(F)(F)F | 0 | -25 | -7 | 0 | -1 | 2
Cc1cn(CC(=O)N2CCN(c3ccccn3)CC2)c(=O)[nH]c1=O | 1 | 96* | 2 | -2 | -1 | 0
O=C(NCc1ccc(OC(F)(F)F)cc1)c1cccc2c1C(=O)c1ccc(N3CCC(Cc4ccccc4)CC3)cc1S2(=O)=O | 63* | -29 | 10 | -8 | 18 | -9
Cc1ccc2cccc(S(=O)(=O)N3CCCc4ccccc43)c2n1 | 88* | -159 | -2 | -3 | 1 | -2
C/C(=C\c1ccc2c(c1)OCO2)C1Nc2cccc3cccc(c23)N1 | 0 | -8 | -2 | 0 | 62* | 7
COc1cc(C(=O)NC2CCN(Cc3ccccc3)CC2)cc(Cl)c1OC | 0 | -13 | -2 | -6 | 1 | -3
CC(=O)c1cc(NC(=O)c2cccc(C(F)(F)F)c2)c(=O)oc1/C=C/N(C)C | 76* | -120 | 9 | -12 | 0 | 0
COc1ccc(/C=C/C(=O)Nc2ccc(S(=O)(=O)N3CCOCC3)cc2)c(OC)c1 | -1 | -13 | -4 | -4 | -1 | -1
CC(OC(=O)/C(C#N)=C/c1ccc(N(C)C)cc1)C(=O)N(C)c1ccccc1 (centres undefined) | nt | nt | 30* | -32 | 25 | 0
CCc1ccc(/C=C2\SC(=S)N(CCCC(=O)Nc3ccccn3)C2=O)cc1 | 24 | -34 | 37* | 1 | 7 | 5
O=C(N1CCCC1)C12CC3CC(CC(C3)C1)C2 | 0 | 7 | 3 | 0 | 2 | -2
Cc1csc2ncnc(NNC(=O)c3ccc(Cl)cc3)c12 | 0 | 16 | 2 | -2 | 0 | -3
COC(=O)c1ccc(/C=C2/SC(=S)N(CCCC(=O)Nc3ccccn3)C2=O)cc1 | 7 | -5 | -3 | 8 | 1 | 1
O=C(Nc1cccc(O)c1)c1ccc(NC(=O)c2cccs2)cc1 | -1 | 68* | -2 | 1 | 1 | -2
COc1ccc(CN2CCN(C(=O)c3cccs3)CC2)c(OC)c1OC | -2 | 58* | -5 | 6 | 1 | -6
CCN(CC)S(=O)(=O)c1cccc(NC(=O)c2ccc(Br)cc2)c1 | 2 | 5 | -4 | -23 | -3 | -8
O=C(O)C1Nc2c(C(=O)N3CCOCC3)cccc2C2C=CCC12 (centres undefined) | 12 | -29 | -10 | 13 | 72* | 0
SMILES | CRFBP-R2 agonist | CRFBP-R2 block | cardiac RTF act | Cardiac RTF inh | C-LANA FP | Keap1-Nrf2 PPI
CCc1cccc(NC(=O)C2CCN(S(=O)(=O)c3cccs3)CC2)c1 | 2 | -11 | 7 | -9 | 3 | -3
C=C(C)CSc1nc2c(cc1C#N)CCC2 | -1 | 64* | -5 | 5 | 2 | 2
O=C1CCSc2c1ccc1ccccc21 | -3 | 61* | -2 | 0 | -1 | 2
O=C(NNC(=O)c1ccc(NC(=O)C2CC2)cc1)c1ccc(F)cc1 | 0 | 0 | 0 | -2 | -1 | -1
CCCn1c(=N)n(CC(O)COc2ccc(C)cc2)c2ccccc21 (centres undefined) | 0 | 51* | 12 | -4 | 1 | -5
CC(=O)c1cc(NC(=O)c2ccc(Cl)cc2)c(=O)oc1/C=C/N(C)C | 79* | -90 | 27 | -46 | 7 | -3
Cc1ccc2c(CC(=O)NCC(=O)Nc3c(C)cccc3C)coc2c1 | 0 | 50* | -4 | -1 | 1 | 2
O=C(Nc1ccc(OCC(F)(F)C(F)F)c(C(F)(F)F)c1)c1ccccc1 | 1 | 1 | -14 | -5 | -1 | -4
O=C1Nc2ccccc2/C1=C/c1cnc(-c2ccccc2)[nH]1 | 42 | -25 | 36* | -63 | 4 | 1
Cc1noc(C)c1CSc1nc2sc(C)c(C)c2c(=O)n1-c1ccccc1 | 3 | 29 | 3 | -3 | -1 | -4
Cn1c(CCN2CCCCC2)nc2cc(NS(=O)(=O)c3ccc(Cl)cc3)ccc21 | -1 | -11 | -4 | 1 | -1 | 0
Cc1ccc(CNCCCSc2nc(C)cc(C)n2)cc1 | -1 | -8 | -2 | -3 | 3 | -2
CCOC(=O)c1[nH]c2c(c1-c1ccccc1)C(=O)CC(c1ccc(OCC)cc1)C2 (centres undefined) | 4 | 15 | -9 | -12 | -2 | -3
COC(=O)c1sc(NC(=O)c2ccc([N+](=O)[O-])o2)c(C#N)c1C | 41 | 74* | -3 | 3 | 0 | -2
CCn1c(SCC(=O)N2CCCCC2)nc2c(c1=O)SCC2 | -1 | 52* | -3 | -3 | 0 | 0
Cc1cccc(NS(=O)(=O)c2cccc(C(=O)N3CCN(c4ccccn4)CC3)c2)c1 | -2 | 115* | -4 | 3 | -1 | -6
COc1ccccc1N1CCN(C(=O)c2cc3cc(Br)ccc3oc2=O)CC1 | 6 | -5 | 0 | -6 | 0 | 1
COc1ccc(C(C(=O)NC2CCCC2)N(C(=O)c2ccoc2C)c2ccccc2)cc1 (centres undefined) | 0 | 1 | -5 | -3 | 0 | -3
COc1cc(N=c2ssnc2Cl)cc(OC)c1 | 4 | -19 | 8 | -4 | -1 | -12
